Test results: PubChem BioAssay AID1508600 (Functional Genomics Laboratory (NCATS/FGL), 2020)
The campaign covered roughly 53,000 sequences. About 3,700 (7%) were called active.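 Rule for the calls: active = gene knockdowns whose robust z-score for IL-1 alpha signal is at least 2 or at most -2, so actives lie on both sides; inactive = the rest.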 Many of the other results were omitted from the sample, so actives are more common in it than they were.

Assay: Components of the Cytosolic LPS Sensing Pathway: Gene Identification via Genome-wide siRNA Screen;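 note: robust z of the log signal after scaling to non-targeting control siRNA wells of the plate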
Conditions: RAW264.7 macrophages, IL-1a HTRF, actives lie on both sides, screened at 100 nM (by protocol), cells primed 5 h with Pam3CSK4 first
Method in brief: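 RAW264.7; siRNA 100 nM final, RNAiMAX, 48h 37 degrees C; Pam3CSK4 5 h; LipidA + TransIT-TKO 24 h; IL-1a HTRF; CellTiter-Glo viability; robust z vs negative-control median.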

z-score, inactive:
GGAACAAAGACUUCAAAGATT against Olfr323 -0.249
CCAUACUACGGAUGUUUGATT against Calb2 0.677
GGAGAAAUUCAAACAAGUATT against 4930503B20Rik 0.275
GGAUAACCCUCAGAAGUCCTT against Was 0.664
ACAUGACAAACAACACUAUTT against Olfr960 -0.891
CGAUGGUGAUUAUCUAAAATT against Tm4sf4 -0.0694
GCUGCCUAUGGCUUCUUCCTT against Tmem160 -1.37
GGGUGAUAAAUGUUUGAAUTT against Vmn1r45 0.338
GGACCUGUGUGCUGAGUUGTT against Matn4 -1.59
GGACAAUGCCCUGUAUCAGTT against Clic3 -0.822
GGAGGUAAAAGAUGAGAAATT against Plekho1 1.57
GCUUUUCCGCUUCUACCGGTT against Nrp -0.505
GGAGACUUUGAAAAAAGACTT against Mrps31 0.5
GCCAGAAUCUGUUGUGAACTT against Gfpt1 0.0747
GGCCCUAGAUAUUGAUUUUTT against Rbp2 -0.338
GGACCUCCCACAGUGUUAUTT against Enpp2 -0.574
GCUUUCAUAGAAUCUUGGCTT against Rnf24 0.709
GCAAAGUCCAGUGAACAACTT against Gtse1 -1.15
GGCAUACCCAAAAAUAGAATT against Eif1a 0.139
CCCUCAGUUGGUCACAUGUTT against Mpc1 -0.182
GCAGCUCUAGGUGUUCAGUTT against Gjc3 0.955
GAGUAGGAAUUAGAAUGAUTT against Tmem47 -0.00808
CCAGCUAUACGAAGACUUCTT against Hdhd3 0.0525
GCCUAUGUAAAUAGUGCUGTT against Mt3 0.549
GGAUACAAUGCAACUGUCCTT against Kif4 -1.08
CCGUUGCCUGAUAAGUUCUTT against Klf3 0.576
CCAUUAUGGACAAUAAGAGTT against Rnf8 0.396
GGGCAGACCUAAUAGCUUATT against Cycs 0.707
CCUAGUGAAUCCUCUCGUATT against Eqtn 0.178
GGAGGUGACUAUCAUUUUUTT against Gng4 -0.498
GUACCCAAAAUGUUGAUGATT against Olfr979 0.794
GGUGAAGCGAAUUCUCUACTT against Upb1 -0.362
GUGUGGACAACUCCUGAGUTT against 9630041A04Rik -1.14
GGGACUAUGACAAAACAGCTT against Atad2 0.0122
GGACCUUUUUAUCCAACGCTT against Mcts2 0.46
GGCCUUUACACGUGAGUCUTT against Zfp420 -0.864
CCUGCCAAUCUGUCUAAGUTT against Haus1 -0.121
GGAAGAGAAACGACAAAAUTT against Olfr293 1.46
GGUUGUGAAUGUAAGUGAGTT against Entpd1 -0.787
UUGAUUUGGUAGCCUGCUCTT against Olfr1303 0.962
GGCUUUGAAAGUUACUACUTT against Zfp609 1.22
GCAGUAAAUGUCCCAUCCGTT against Caskin1 -1.28
CAAACCUUGUUGCCAUGACTT against Olfr406 0.0688
GCCCAUGUGUAAUACAUUUTT against Prps1 0.789
GGUUGACACUCUGAGGGAATT against Pld2 -0.175
CCAGAGCUUAUUGAGAUGCTT against Myh4 -0.475
UGUAACCAUGGUUACCGUGTT against Olfr1513 0.311
GGUGAGGUUCAAACAUUCUTT against Sdf2 0.0627
GGGCUAGCCUAGAUAAAAATT against Sltm -1.38
GGUGGUUACCAUCUUACUUTT against Trhr 0.532
GGAUGACUGUAUCUGUACUTT against Ttc3 0.0197
CCCUAUAAAGAGAAAUUGGTT against Zfp663 -0.166
GGAAAGAAGAAGAGUCUAATT against Nucb2 0.994

z-score, active:
GGAAUCAAAGGUCAAGCCATT against Rnf181 2.17
CGAUUUUCACCAAUUGUGGTT against Diaph2 -2.03
GCCUCACUCAGCAAAAGGATT against Ttc9c -2.09
GGACAAACAGCUUCAAGAUTT against Psmd2 -2.26
GGACCAAGUGGAAGAAGCATT against Nkx1-2 -2.02
GGUCAAAAGUUCUGGACAGTT against Spin4 5.6
GGAACAAUUGUUCCUGUGATT against Kcne1 -2.04
GGAAAGGCUCAAUGAGAGCTT against Nipa2 -3.3
GGGCCAUGAUAGGACACACTT against Nme4 2.97
GGUAAAUGUCUGCUCUGAGTT against Selenok -2.53
GGAAAUUUUCAAGCUCAAGTT against Gsdmd -2.44
GCGCAAUAUAGAGUCAUCATT against Rnls -2.83
GGAACGUACAGGAUAAUCUTT against Krt79 4.28
GUAUGUUGACAUUUGCCUGTT against Olfr113 -2.05
GGUCGAGGACAAAAAAAAATT against Dner -2.27
